# Source: PubChem (National Center for Advancing Translational Sciences (NCATS))
# TDP1 inh – qHTS Assay for Inhibitors of Tyrosyl-DNA Phosphodiesterase (TDP1). Tyrosyl-DNA phosphodiesterase 1 (Homo sapiens), Q9NUW8. recombinant TDP1, AlphaScreen DNA substrate cleavage. Potency, µM (highest dose often 130 µM), for inactives: at the highest dose activity change, negative = inhibition, hits mostly inhibitors. hit rate 0.28% among 350,000; further: potency means the concentration at half of the fitted maximal effect; nearly all actives have a fitted effect of over 40% in size
# Target sequence (Q9NUW8 whole entry, looked up): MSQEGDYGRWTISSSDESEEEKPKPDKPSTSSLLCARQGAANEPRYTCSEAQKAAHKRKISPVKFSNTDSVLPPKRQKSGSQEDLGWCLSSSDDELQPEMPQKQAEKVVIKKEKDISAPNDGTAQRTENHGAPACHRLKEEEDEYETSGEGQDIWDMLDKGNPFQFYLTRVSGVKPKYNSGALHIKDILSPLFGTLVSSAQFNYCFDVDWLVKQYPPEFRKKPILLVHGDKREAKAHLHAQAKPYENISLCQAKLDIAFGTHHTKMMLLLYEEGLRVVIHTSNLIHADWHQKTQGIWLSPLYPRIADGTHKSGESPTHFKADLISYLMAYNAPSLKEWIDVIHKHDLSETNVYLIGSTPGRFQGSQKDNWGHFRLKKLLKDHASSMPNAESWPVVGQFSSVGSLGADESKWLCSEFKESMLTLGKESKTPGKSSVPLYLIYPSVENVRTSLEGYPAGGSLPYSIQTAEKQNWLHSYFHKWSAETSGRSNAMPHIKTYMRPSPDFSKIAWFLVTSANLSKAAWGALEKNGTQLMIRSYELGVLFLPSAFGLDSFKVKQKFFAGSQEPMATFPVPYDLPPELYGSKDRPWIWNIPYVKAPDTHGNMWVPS
#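 Recombinant human Tdp1 (E. coli-expressed, 1 nM final) preincubated with compounds 15 min at room temperature, then 5'-biotin/3'-phosphotyrosine-FITC DNA substrate (15 nM final) added for 5 min. AlphaScreen beads (10 ug/ml final) added 10 min; cleavage lowers signal.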
# DT40 TDP1 CPT – qHTS for Inhibitors of human tyrosyl-DNA phosphodiesterase 1 (TDP1): qHTS in cells in presence of CPT; chicken DT40 Tdp1-/-;hTDP1 cells + 20 nM CPT, ATP luminescence, 48 h; Potency, µM (series often up to 46.2 µM), without a hit: at the highest dose activity change, negative = growth inhibition, usual class: inhibitors; hit rate 12% among 420,000; AID 686979, 2013; further: potency means the concentration at half of the fitted maximal effect; nearly all actives have a fitted effect of over 55% in size
#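 Cell growth measured by CellTiter-Glo luminescence after a minimum 48 h, 37 C compound exposure with 20 nM CPT in Tdp1-knockout DT40 cells stably expressing hTDP1, seeded 400/well; qHTS titration format.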
# TDP1 cell noCPT – qHTS for Inhibitors of human tyrosyl-DNA phosphodiesterase 1 (TDP1): qHTS in cells in absence of CPT. hit rate 15% among 420,000. DT40 Tdp1-/- hTDP1 cells, no CPT, ATP luminescence, 48 h. AID 686978, 2013. Potency, µM (top dose mostly 46.2 µM), inactives show top-dose activity change, negative = growth inhibition, most hits filed as inhibitors; further: potency means the concentration at half of the fitted maximal effect; nearly all actives have a fitted effect of over 55% in size
#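 Luminescent ATP content (CellTiter-Glo) served as the growth readout. Knockout chicken DT40 cells expressing human TDP1 were exposed to compounds without camptothecin for a minimum 48 hr at 37 °C.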
# ELG1 DNA repair – qHTS screen for small molecules that inhibit ELG1-dependent DNA repair in human embryonic kidney (HEK293T) cells expressing luciferase-tagged ELG1; Potency, µM (titrated, usually from 46.1 µM), for inactives: at the highest dose activity change, negative = inhibition, actives largely listed as inhibitors; hit rate 2.3% among 330,000; HEK293T ELG1-luciferase reporter, luminescence, 16 h; DNA damage induced by 5-fluorouridine; further: potency means the concentration at half of the fitted maximal effect; nearly all actives have a fitted effect of over 55% in size
#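 Overnight (16 hr) co-exposure of 2,000 cells/well to 5-fluorouridine and compound at 37 °C preceded detection. Luciferase was quantified via ONE-Glo luminescence; loss of signal denotes inhibition.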
# Giardia kill – Small Molecules that selectively kill Giardia lamblia: qHTS; Giardia lamblia trophozoite viability; activity change, % at 7.66 µM, hits read low; hit rate 0.15% among 340,000; in the data active means activity change below about -80%; inconclusive means between about -30% and that limit;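 further: parasites exposed to compound for two days anaerobically before the ATP read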
#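 Media and compound were dispensed first, then trophozoites at 100 cells/well; plates sat 48 hrs at 37 deg C without oxygen before ATP luminescence reagent was added and read after 15-30 min at room temperature.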
# IL-1B inflam inh – qHTS for Inhibitors of Inflammasome Signaling: IL-1-beta AlphaLISA Primary Screen; THP-1 LPS/ATP IL-1B secretion, AlphaLISA, 16 h; stronger effect = lower value; activity change, % at 57.5 µM; hit rate 4.7% among 360,000; in the data active means activity change below about -50%; inconclusive means mostly about -30% to -49%
#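 THP-1 cells pretreated 1 hr with compounds (up to 57.5 uM final), then stimulated with LPS (250 ng/mL final) plus ATP (1.25 mM final); secreted IL-1B measured by AlphaLISA after 16 hr, decreased signal indicating inhibition.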
# * marks the source's active call; other numbers are inactive results; ? = inconclusive; nt = no result given; ! = repeats disagree; [ ] = another dose, or the depositor's remark. In the library only some 19% were active in any assay of this set; here they are far more common. Unless noted, the call rests on the fitted dose curve; in most records, active means well fitted curve in the direction sought with a large enough effect; inconclusive means small, poorly fitted or top-dose-only effect, or another doubt; inactive means no such curve, though single readings can be large; an effect the other way counts as inactive or inconclusive. On the % scale 0 is the no-effect control and ±100 the full control effect.
SMILES,TDP1 inh,DT40 TDP1 CPT,TDP1 cell noCPT,ELG1 DNA repair,Giardia kill,IL-1B inflam inh
CN(c1cccc(NC(=O)CN(c2cccc(Cl)c2)S(=O)(=O)c2ccc(Cl)cc2)c1)S(C)(=O)=O,3%,?,?,-40%,10,-15
COc1ccc(C2Nc3ccccc3C(=O)N2Cc2ccco2)cc1COc1c(C)cccc1C (centres undefined),0%,2.5µM*,5µM*,nt,17,nt
CCCc1cc(CN2CCOCC2)c(O)c(CN2CCOCC2)c1O,nt,15µM*,18µM*,nt,0,?
CC(=O)OC[C@@H]1O[C@@H](O/N=C2/C[C@@H](O)[C@@H](O)[C@@H]3[C@@H]4C(=O)N(Cc5ccccc5)C(=O)[C@H]4CC[C@H]23)[C@H](OC(C)=O)[C@H](OC(C)=O)[C@@H]1OC(C)=O,7%[21 µM],nt,nt,nt,nt,nt
CC(=O)N1CCCc2cc(S(=O)(=O)N3CCCC(C(=O)NCc4ccccc4)C3)ccc21 (centres undefined),6%,?,26µM*!,-2%,-7,-14
Cc1ccc(-n2nc3ccc(NC(=O)c4cccc([N+](=O)[O-])c4C)cc3n2)cc1,8%,-5%,?,?,-1,35
CCCCN(CCCC)c1nc2ccccc2nc1C(C#N)C(=O)NCCCOC (centres undefined),-5%,?,?,2%,20,-1
CCOC(=O)/C(C#N)=C/c1cn(CCOc2ccc(OC)cc2)c2ccccc12,-1%,15µM*,?,12µM*,-11,14
CS(=O)(=O)Nc1cccc(C2=NN(C(=O)c3ccco3)C(c3cccs3)C2)c1 (centres undefined),1%,?,?,6.5µM*,-2,1
c1ccc2c(N=NN3CCCCC3)ccnc2c1,nt,-129%,?,nt,nt,nt
CCOc1ccc(NC(=O)CC2C(=O)N(CC)C(=S)N2CCN2CCOCC2)cc1 (centres undefined),2%,?,?,-1%,-8,1
CCN(CC)C(=O)c1ccc(-c2nnc(Nc3ccc(C(=O)N(C)C)cc3)c3ccccc23)cc1,nt,?,16µM*,?,-22,?
COc1ccc(S(=O)(=O)N2CCCCCC2)cc1C(=O)N(C)Cc1ccc(OC)c(OC)c1OC,-6%,?,23µM*,?,-23,-15
CN=c1scc(-c2ccccc2F)n1/N=C/c1ccc(O)c(O)c1O,10%,13µM*,12µM*,?,-103*,-14
CNc1c(Cl)cc(C=O)cc1Cl,nt,5%,-10%,nt,nt,nt
C=CC[C@@H](CC(=O)N(CCO)Cc1ccccc1)C(=O)N[C@@H](COC(=O)[C@H](CC=C)CC(=O)OC(C)(C)C)Cc1c[nH]c2ccccc12,3%,?,?,?,9,-72*
COc1ccc(CCNC(=O)c2ccc(Cn3c(SCC(=O)NCCC(C)C)nc4cc5c(cc4c3=O)OCO5)cc2)cc1OC,-6%,0%,-17%,nt,nt,nt
COc1ccc2c(c1)[nH]c1c(=O)n(N)cnc12,3%,-25%,-13%,?,5,22
Cc1ccc(NC(=O)CN(C)C(=O)CSc2nnc(C(F)(F)F)n2C)cc1,3%,-2%,-8%,26%,11,-11
Cc1ccc(NC(=O)c2cc(S(=O)(=O)Nc3ccc(C)cc3)cs2)cc1,nt,23µM*,23µM*,nt,1,-78*
CCCCC(=O)Nc1cccc(-c2csc(-c3ccccc3)n2)c1,-6%,?,?,-23%,3,-79*
S=C(NCCCN1CCOCC1)NN=C1c2ccccc2-c2ccccc21,nt,5.8µM*,5.8µM*,nt,nt,-14
CCCNC(=O)COC(=O)c1ccccc1C(=O)c1ccc(Cl)c([N+](=O)[O-])c1,3%,?,10µM*,?,-2,-103*
Cc1cc(C)cc(N(CC(=O)NCCc2ccc(Cl)cc2)S(=O)(=O)c2c(C)noc2C)c1,5%,-3%,1%,nt,nt,nt
CN1CC(=O)NC1=NC(=O)C12CC3CC(CC(C3)C1)C2,0%,?,18µM*,-16%,-15,5
SMILES,TDP1 inh,DT40 TDP1 CPT,TDP1 cell noCPT,ELG1 DNA repair,Giardia kill,IL-1B inflam inh
COC(=O)[C@]12CCCCC=C1N(CCc1ccc(OC)c(OC)c1)C(=O)[C@H](CC(=O)NCc1cccc3ccccc13)C2,nt,10µM*,9.2µM*,nt,nt,-14
CC1Cc2ccccc2N1Cc1cc(=O)c(OCC(=O)NCCc2ccccc2)co1 (centres undefined),0%,?,?,-16%,7,-7
CCc1cc2c(=O)c(-c3nc4ccccc4n3C)c(C)oc2c(CN2CCN(CCO)CC2)c1O,5%,16µM*,?,12%,-15,-4
Cc1nnc(SCC(=O)Nc2nccs2)o1,7%,-11%,22%,-1%,-2,13
Cc1ccc(C(=O)CC2(O)C(=O)N(CCc3ccccc3)c3ccc(Br)cc32)o1 (centres undefined),11%,?,16µM*,-20%,6,-19
Brc1ccc(-c2nnc(-c3ccccc3)c(N3CCSCC3)n2)cc1,5%,?,26µM*,?,-11,-1
C=C1Nc2ccccc2C(=O)N1c1ccc(C(=O)N2CCN(C(=O)c3ccco3)CC2)cc1,1%,10%,1%,nt,-19,nt
CCOC(=O)c1ccc(NC(=O)CN2Cc3ccccc3C2=O)cc1,5%,-23%,-16%,nt,nt,nt
Cc1cccc(N2C(=O)CC(Sc3ccccc3C(=O)O)C2=O)c1 (centres undefined),3%,?,?,22%,10,-12
CC(CN(C)C)CN1c2ccccc2Sc2ccc(C(F)(F)F)cc21 (centres undefined),nt,?,17µM*,nt,nt,nt
NC(=O)C1(N2CCCCC2)CCN(C(=O)Nc2ccc(Cl)c(Cl)c2)CC1,4%,-27%,?,nt,nt,nt
O=C(O)c1cc2ccccc2c(N=Nc2cccnc2)c1O,8%[0.0935 µM],?,-23%,-6%,-82*,-9
